Laboratory results from a collection of fitness landscapes (doi:10.1016/j.celrep.2020.107928).
Whole data set: some 81,000 sequences, median “one-hybrid fitness for binding NBS DNA” near -0.1, cut for the highest 2% near 0.36. The list comes from a sample in which the highest values are over-represented; it also holds similar and randomly drawn sequences.

B1: Caulobacter ParB omega fusion; a variant is named by its letters at X, in order, B8GW30 (parent)
chain: MESVVVGEPGMSEGRRGLGRGLSALLGEVDAAPAQAPGEQLGGSREAPIEILQRNPDQPRRTFREEDLEDLSNSIREKGVLQPILVRPSPDTAGEYQIVAGERAWRAAQRAGLKTVPIMVRELDDLAVLEIGIIENVQRADLNVLEEALSYKVLMEKFERTQENIAQTIGKSXSHVANXMRLLXLPDEVQSYLVSGELTAXHARAIAAAADPVALAKQIIEGGLSVRETEALARKAPNLSAGKSKGGRPPRVKDTDTQALESDLSSVLGLDVSIDHRGSTGTLTITYATLEQLDDLCNRLTRGI

Variants of: B1
Assay: one-hybrid fitness for binding NBS DNA (the Noc-binding site; scaled: cognate 1, non-cognate 0); higher = stronger binding
Settings: with NBS DNA site
Outline: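 In E. coli USO, a HIS3 reporter with its site placed 19 bp from the promoter was used to select Caulobacter ParB variants randomised at four specificity codons. Growth lasted 48 hours at 37°C on histidine-free M9 containing 0.1 mM IPTG and 5 mM 3-AT. Fitness was taken as the log change in variant-to-wild-type read ratio from Illumina sequencing of pre- and post-selection plasmids, rescaled between the non-cognate and cognate sites.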

Variant	one-hybrid fitness for binding NBS DNA
FDNG	≤ 0.2
NNAW	≤ 0.2
YMTS	≤ 0.2
GPQR	≤ 0.2
YAEG	≤ 0.2
QGWN	≤ 0.2
VMDS	≤ 0.2
LDDR	≤ 0.2
SESE	≤ 0.2
DLGS	≤ 0.2
RAYT	0.353
RAWT	0.236
RERT	≤ 0.2
RIYT	0.34
RART	0.621
RFRT	0.456
RIRT	0.615
RCRT	0.706
RFYT	≤ 0.2
RFDT	≤ 0.2
RIPT	≤ 0.2
RPRT	≤ 0.2
PNYV	≤ 0.2
RQPS	≤ 0.2
SQNC	≤ 0.2

Variant	one-hybrid fitness for binding NBS DNA
HISC	≤ 0.2
LSFT	≤ 0.2
TGSY	≤ 0.2
KYSS	≤ 0.2
CQDS	≤ 0.2
RCDT	0.266
RSYT	0.322
RPYT	≤ 0.2
RSRT	0.602
RCYT	0.517
RSIT	≤ 0.2
CPVW	≤ 0.2
KHGP	≤ 0.2
QYAR	0.517
QYFR	0.366
QYAN	≤ 0.2
QYFS	≤ 0.2
QYAH	≤ 0.2
QYFN	≤ 0.2
INHG	≤ 0.2
YKQS	≤ 0.2
TADE	≤ 0.2
RCLS	0.396
RSLS	0.303
RPLS	≤ 0.2

Variant	one-hybrid fitness for binding NBS DNA
RRLP	≤ 0.2
RCLH	≤ 0.2
RRLH	0.365
RRLS	0.606
RRLD	≤ 0.2
RRLN	0.23
GLNS	≤ 0.2
KRSF	≤ 0.2
ASNS	≤ 0.2
DKMS	≤ 0.2
HKVM	≤ 0.2
VYHT	≤ 0.2
KGST	≤ 0.2
WSCT	≤ 0.2
QKFP	≤ 0.2
QKAK	≤ 0.2
QKFR	0.435
QKFH	≤ 0.2
QKAH	≤ 0.2
QKAR	0.606
GQKR	0.201
SYQK	≤ 0.2
QHDR	0.336
QDDR	≤ 0.2
QCDR	0.402

Variant	one-hybrid fitness for binding NBS DNA
QIDR	0.234
QHNR	0.618
QSNR	0.62
QINN	≤ 0.2
QSDR	0.317
QPDR	≤ 0.2
QHNP	≤ 0.2
QINR	0.479
QSNP	≤ 0.2
PRGP	≤ 0.2
QLNR	0.551
QLDR	0.295
QANR	0.583
QFNR	0.268
QCNR	0.751
QADR	0.314
QLND	≤ 0.2
QPNR	0.236
QANN	≤ 0.2
NTLI	≤ 0.2
VIMF	≤ 0.2
LAGN	≤ 0.2
EMRR	0.21
ADQR	≤ 0.2
FNIT	≤ 0.2

Variant	one-hybrid fitness for binding NBS DNA
RPMM	≤ 0.2
GCIC	≤ 0.2
QTYR	0.691
QTRR	1.15
NTRR	0.235
QTDR	0.483
QTDP	≤ 0.2
QTNR	0.936
QTNK	0.304
QTNG	0.286
DTRR	0.303
PSTM	≤ 0.2
IDSK	≤ 0.2
HNGW	≤ 0.2
VPAW	≤ 0.2
YCQT	≤ 0.2
TPGL	≤ 0.2
LPPV	≤ 0.2
HSKL	≤ 0.2
ISKT	≤ 0.2
IRVT	≤ 0.2
CRKT	0.365
IRDT	≤ 0.2
ICKS	≤ 0.2
CRVT	≤ 0.2

Variant	one-hybrid fitness for binding NBS DNA
ISNT	≤ 0.2
IRKD	≤ 0.2
IRKT	0.471
IRKS	0.37
IRNT	0.451
CCKT	≤ 0.2
NWRM	≤ 0.2
VPHA	≤ 0.2
QWQG	≤ 0.2
FVWR	≤ 0.2
DGRN	≤ 0.2
NANS	≤ 0.2
VHVA	≤ 0.2
KSLV	≤ 0.2
HSRL	≤ 0.2
IRRR	0.601
ICNR	≤ 0.2
ISKR	0.243
ICRR	0.291
IRNR	0.422
IRYR	0.226
IRKR	0.67
IRDR	≤ 0.2
ICKR	0.273
IRYT	≤ 0.2

Variant	one-hybrid fitness for binding NBS DNA
ICRT	≤ 0.2
IRRT	0.423
HAYM	≤ 0.2
CMSN	≤ 0.2
ARHS	≤ 0.2
TQNT	≤ 0.2
TSWF	≤ 0.2
VQPL	≤ 0.2
RWGG	≤ 0.2
MFWL	≤ 0.2
RIRE	≤ 0.2
TLNG	≤ 0.2
DAAP	≤ 0.2
GRNT	≤ 0.2
VFAC	≤ 0.2
QAYA	0.249
QHRA	0.533
QHDA	≤ 0.2
QCYA	0.328
QMYA	0.267
QADA	≤ 0.2
QMDA	≤ 0.2
QARA	0.519
QCRA	0.658
QMRA	0.569

Variant	one-hybrid fitness for binding NBS DNA
QHYA	0.291
QPRA	≤ 0.2
QTEQ	≤ 0.2
PTMF	≤ 0.2
HNHR	≤ 0.2
PCGG	≤ 0.2
TWLL	≤ 0.2
LKVE	≤ 0.2
PCRQ	≤ 0.2
SSRV	≤ 0.2
HLTD	≤ 0.2
QIRA	0.386
QIAA	≤ 0.2
QKYA	0.249
QKRA	0.539
QLYA	≤ 0.2
QSRA	0.516
QLDA	≤ 0.2
QLRA	0.479
QKFA	≤ 0.2
QSDA	≤ 0.2
QIYA	≤ 0.2
QSYA	0.208
